The results in this text go back to the supplement of paper PMC11417369.

In all, about 25,000 sequences were measured (“ln(normalized median fluorescence intensity)”: median about 6.7, highest 2% from about 10 on). Shown is part of a subset that was picked to be rich in the highest values.

This experiment deals with PfHDP1 homeodomain (GST-tagged). The experiment is described as follows: gcPBM binding intensity (ln(normalized median fluorescence intensity)); higher = stronger DNA binding. Summed up: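 Probes on an Agilent 4 × 180k array were primer-extended, double-stranded and 36 bp long, taken from intergenic genomic regions, with negative controls added. GST-tagged P. falciparum DNA-binding domains from E. coli, about 25 μg on average, were applied to the array for 1 h in 1× PBS containing 1% milk, 0.2 mg/ml BSA, 0.5% salmon testes DNA and 0.03% Triton X-100. Binding intensity, obtained after Alexa488 anti-GST antibody detection and a 488 nm scan, is the highest Masliner-normalised natural-log median intensity across replicate spots of either probe orientation.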
On to “TTATATTAATTTTGTTGTACTATTTGTGCATTAAAT [XGTACX_site4790]”, for which the “gcPBM binding intensity (ln)” value turned out to be 10.8.
Then “ATTATTACATATAATGCATGTGCATATATTTTTATA [TGCATGCA_site701]”, with 11; and “CCATTTTAAATATGCACACAGATGCACTAACACATT [CACACA_site5099]”, with 10.6.
As for “CATTTTGTTTTAAAGTGTACATTATGTAATATAAAA [XGTACX_site647]”, the figure is 6.54; as for “TATATATCAAAAATATGTACACAGAAATATATATTA [XGTACX_site6997]”, 6.96.
Then “TAGTATAATATGAACACACACACACGCACAAAAAAA [CACACA_site7035]”, with 7.3; and “AAAAAAAAAAAATGCACACATATATTTCCATATACA [CACACA_site1471]”, with 9.96; and “CCATATCTTTTTTGCACACACTACAATAAAACAAAA [CACACA_site4995]”, with 10.6.
Consider “TAAATATATATATATTGTACAAAACAAATGTGAATT [XGTACX_site696]”, for which the “gcPBM binding intensity (ln)” value worked out at 7.1.
Turning to “TTGCAATAATGTTGCACACTAAATAGTCATATATAA [CACACA_site263]”, the “gcPBM binding intensity (ln)” value is 9.77.
“AAAATACATAAACACACACACACACCGATATATATA [CACACA_site9186]”: the “gcPBM binding intensity (ln)” value is 7.14.
Then “ATAATAAAAAAAAATGCACACATATATATATATATA [CACACA_site8766]”, with 9.5; and “ATAAAAAAAAATATTTGTACACATATTTATATATTA [XGTACX_site8147]”, with 6.56.
“CTTTGTAGTATATTAACACACAACTGTTTATAATAT [CACACA_site6038]”: the “gcPBM binding intensity (ln)” value was determined as 6.53.
As for “ATTTTAAATATTTGTGGTACCCCTTTTTTGTAACAA [XGTACX_site5590]”, the figure is 6.71; as for “ATATATACATATAAATGTACATAATTATTATGCACA [XGTACX_site1261]”, 9.09.
On to “AAATGTGAACTATAATAATTTCAACGTCTGATATAA [TGCATGCA_negctrl_site440]”, for which the “gcPBM binding intensity (ln)” value came to 5.94.
As for “TATGTATGTTAGTGTGCACACATAAATATTATATAT [CACACA_site9121]”, the figure is 11.1.
Consider “GACTCATTAAGGATTATTCCTAATGATCAAAAGAAC [CACACA_negctrl_site515]”, for which the “gcPBM binding intensity (ln)” value turned out to be 6.54.
Regarding “TATATATTTATTAAATGTACATAACAAAAATGGTAT [XGTACX_site3577]”, the “gcPBM binding intensity (ln)” value stood at 7.05.
As for “TGTGTATTTATAAATACACACCAAATGTTAATATAT [CACACA_site6904]”, the figure is 6.9; as for “TTTTTTTTTTTTTAAACATGCAAAATATATAATTTT [TGCATGCA_site633]”, 6.44; as for “TATAATATATTTTAATGTACGTACATCCCGATTAAT [XGTACX_site7651]”, 6.63.
For the sequence “TATCCTTATATTTGCACACACACACCCTAAAATGAA [CACACA_site1029]”, the “gcPBM binding intensity (ln)” value is 10.6.
Then “TTTTCTATAAGATTTGCACACAACTTATTCTATTAA [CACACA_site3752]”, with 10.6; and “GAACACTAATAATGTTGTACACGTAATTATATATTT [XGTACX_site777]”, with 6.53; and “TATATATATATATATATATATATGTATGTGCATTTA [TGCATGCA_negctrl_site53]”, with 11.2.
Then “TATAATATAATATATGCACACAAATATGTATATATG [CACACA_site8664]”, with 9.95; and “AATCATAAACATTATGCACACAAAAATAAAAAAAAA [CACACA_site8289]”, with 8.58.
As for “TTTCAAAATGTGTAAAATAAAAATAATATCATTACA [TGCATGCA_negctrl_site521]”, the figure is 6.42; as for “AAAAAAAAAAAACACACACACACACCCATATATAAA [CACACA_site1170]”, 6.79; as for “TATGAATGCTTTTATGCACACGTACAAAAATATTAT [CACACA_site8851]”, 9.99.
Consider “TAGAATGTATGTAGTGCACACCTCTATAATATATTA [CACACA_site1873]”, for which the “gcPBM binding intensity (ln)” value was 10.5.
As for “TGTTGTAAATTAAAGACATGCACGTGAGAAAATATA [TGCATGCA_site285]”, the figure is 11; as for “AATATAAGCAAATACACACACACATATAAATATGTA [CACACA_site7741]”, 7.03.
In the case of “ATTAGTATATTTCTCTGTACTTACATTAAAATATAA [XGTACX_site2217]”, the “gcPBM binding intensity (ln)” value came to 6.41.
Then “TTTTTTTCAATATTTGCACACGATTATAATATTTAA [CACACA_site2237]”, with 10.3; and “AGTGAGAAATACATAATAATACATTATGTGCATATT [XGTACX_negctrl_site247]”, with 10.7.
Then “TTTTTTAAAGTTTAAAGTACATATAAAAATATATAA [XGTACX_site5267]”, with 5.94; and “AAAAAAATAAGGTGCACACAAAAAAAAAAAAAAAAA [CACACA_site812]”, with 9.95.
As for “TATTAATAAATATGTTTACACACGAAAATACATTTT [CACACA_site1012]”, the figure is 6.35.
On to “TATATATATGAGTATACACACCTGATAAAGGTATAT [CACACA_site5462]”, for which the “gcPBM binding intensity (ln)” value is 6.87.
Turning to “TTTTTCTTTCTCTATTGTACACATGGAAACACATAA [XGTACX_site4601]”, the “gcPBM binding intensity (ln)” value is 7.56.
Then “TCCTTTCAACCATATATAATGACATGTACTCAAAAA [GTGCAC_negctrl_site417]”, with 6.77; and “ATGTTTTTTATTCTTCGTACGTATGAACGATAGTGT [XGTACX_site4225]”, with 6.71; and “CAAACAATTAAACAAACACACATATACATGTATATA [CACACA_site2060]”, with 6.54.
Then “TTTTAATATATAGAGTAACAAATTTGTCTATTAATA [CACACA_negctrl_site1495]”, with 6.6; and “TATTTTGAAAAAGTTGCACACAAAATTTAAAAAAAA [CACACA_site8470]”, with 9.29; and “AATATAAACAGACACACACACATATAGATTTATATT [CACACA_site7382]”, with 6.8.
Consider “ACATTGCACCCGTGCACACATAGAAAAATAATTCTT [CACACA_site409]”, for which the “gcPBM binding intensity (ln)” value came to 10.3.
Then “ATCATTTGCATACGCACACACACATAAAAAGAAAAA [CACACA_site355]”, with 8.44; and “TTTATCAAAATAAATGCACACAAATTGCACATATCT [CACACA_site8281]”, with 10.9.
Then “ATATATATATATTGCACACATATAAATATATATATT [CACACA_site807]”, with 10.6; and “CATAAATTAATAGTCACACACGTATTTTTTATATAT [CACACA_site2526]”, with 6.16; and “AATGATACTTAGGGGCATGTCTCTGGGGGCATAACC [CACACA_negctrl_site591]”, with 6.63.
Then “ATTTTTTTTTTTATGTGTACATATATTTTTTTAATT [XGTACX_site7921]”, with 7.04; and “ATACATCAAGGACACACACACACACCCACACCCACA [CACACA_site8013]”, with 6.71.
As for “ATATAGTTTCACATGTGTACATAAAAATACACTTGT [XGTACX_site3339]”, the “gcPBM binding intensity (ln)” value is 6.59.
Then “TCAAAAGAATAATTGGTGCAAATTATATAATATAAT [GTGCAC_site9804]”, with 10.5; and “CATACATACATACATACACACACATATATATATATA [CACACA_site8593]”, with 9.27; and “CCTTGTCTTTTTTTTTTTTTTTTTTCTTCTTATTTT [GTGCAC_negctrl_site523]”, with 6.24.
For “AAACAAATGTATATGTGTACTTATTTTTTTGTATGT [XGTACX_site7134]”, the “gcPBM binding intensity (ln)” value came to 6.17.
Turning to “ATATTTCATTAATGAACACACAAAGAGGTATATAAA [CACACA_site1519]”, the “gcPBM binding intensity (ln)” value was 6.86.
As for “TTGTGTTATCCTTTTTTAGATCAACTATTTTTATTC [CACACA_negctrl_site145]”, the figure is 6.32.
As for “TATATAAATGGACACACACACACCTTATAATTATTA [CACACA_site6093]”, the figure is 6.85; as for “ATATATAATTTTTGTTGTACATTATAAAAATAATTA [XGTACX_site2738]”, 6.3.
As for “TATTATAATATATTTGTGCACATAATACCTCCGCTA [GTGCAC_site9570]”, the figure is 10.9; as for “AGAAAAAAAATGTATACACACAAATATAAAGAAGGA [CACACA_site3806]”, 7.09; as for “TTTGTAGTTTGCACATGTACACATTTCAAAATAAAG [XGTACX_site7568]”, 10.7.
As to “TATTTATTTAATTACACACGAACATATAACCATTTC [CACACA_site211]”, the “gcPBM binding intensity (ln)” value stood at 6.81.
As for “ATATATATTTATATATATATATATATATATATGTAT [GTGCAC_negctrl_site220]”, the figure is 7.92; as for “ATAATTAGTTCAATTTTTTTTTTTTTTTTTTTTTTT [CACACA_negctrl_site1371]”, 6.91; as for “TTTTAATTTATTTATGCACACATATATAATTACACA [CACACA_site8126]”, 10.1.
“TCCTTTTTTTTTTATGCACACACAATTATACATTCC [CACACA_site9287]”: the “gcPBM binding intensity (ln)” value is 10.5.
As for “TTTTAATTATATTATGCACACACAATTGGAAAAAAA [CACACA_site8598]”, the figure is 10.2; as for “TATTATTTACCTTGCTAGTTCGTTCCAAATTTTATG [XGTACX_negctrl_site197]”, 7.19.
Then “ATATATAAACTGAAGGGTACAATGAAAAAAGAACTT [XGTACX_site7219]”, with 6.81; and “AACATTTTAAAACAGACACACACCAAAAAAAAAAAA [CACACA_site257]”, with 6.26; and “AATCTAATATAATGCACACATAAAAAAAAAATCAAA [CACACA_site2714]”, with 10.2.
Then “AGTAATAGTTTGTGCACACTCAAGTATATCATAGAT [CACACA_site6082]”, with 11.1; and “ATTGTATCTGTATATGCACACAATATCTGTACTTCT [CACACA_site5445]”, with 10.1.
As for “GCACAAATATATATATATATATATATATATATATAT [GTGCAC_negctrl_site661]”, the “gcPBM binding intensity (ln)” value stood at 9.39.
Then “TTCATATATAATTGTACACACAAAAACGACATTGTG [CACACA_site2074]”, with 7.05.
As for “ATAATTATTAAGAGAACATGCAAAATATATATGTTT [TGCATGCA_site503]”, the figure is 6.68; as for “ATTTTTCTAAAATACTGTACAAAGGTGCATAAAAAG [XGTACX_site4425]”, 11.1.
For the sequence “GATGATACACAGGTGTTGCACTTAAATGCAGTTCTT [GTGCAC_site9627]”, the “gcPBM binding intensity (ln)” value turned out to be 8.13.
Then “TAAAAAATAAATATATGTACATATTTATTTTTTTTT [XGTACX_site850]”, with 6.19; and TTTTTGTTATTATGTGTGCACATATATATATATATA, with 10.4; and “ATATTACCCATATATGCACACATTGTAGTTATTTAT [CACACA_site2636]”, with 9.18.
As for “AAAAGTACAATATATATGTATGTGTATAGAATGGTT [TGCATGCA_negctrl_site76]”, the figure is 7.28.
